# PNC inhibitor – inhibitors of perinucleolar compartment assembly; 140,000 tested, 3.1% active; activity change (PNC), negative = inhibition, % at 10 µM; PC3M PTB-GFP, PNC prevalence imaging, 16 h; stronger effect = lower value;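 active = readout at or below -70, meaning at least 70% loss of cells showing the perinucleolar compartment, a nuclear body marking cancer cells; inconclusive = readout between -30 and a set limit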
#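 PC3M cells stably expressing PTB-GFP, 750–1000 cells/well, treated 16 h at 37 °C with compound (23 nl of library stock), in duplicate. After paraformaldehyde fixation and Hoechst stain, imaged at 20x; PNC prevalence scored by image analysis.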
# ALDH1A1 block – inhibitors of human aldehyde dehydrogenase 1A1; Potency, µM (highest dose often 75.3 µM), hits mostly inhibitors; 220,000 tested, 7.3% active; AID 1030; P00352; Purified ALDH1A1, NADH fluorescence, propionaldehyde substrate
# HTT aggregate – reduces HttQ103-GFP aggregates in PC12 cells | Potency, µM (doses to about 46.1 µM), hits mostly inhibitors | 220,000 tested, 1.1% active | PC12 HttQ103-GFP aggregates, Acumen cytometry, 40 h; active = well fitted curve in the direction sought with a large enough effect; inconclusive = small, poorly fitted or top-dose-only effect, or another doubt; inactive = no such curve, though single readings can be large; an effect the other way counts as inactive or inconclusive; also: nearly all actives have a fitted effect of over 60% in size
#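 Multiplexed with ATP-based cell death, this channel scores GFP aggregates in PC12 cells expressing inducible HTTex1-Q103-GFP. Induction used 100 nM tebufenozide; compounds were tested in concentration series.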
# RGS12 GoLoco inh – inhibitors of human Gai1-RGS12 GoLoco interaction (red fluorophore) | Gai1:RGS12 GoLoco peptide FP, rhodamine, 10 min | AID 880 | Potency, µM (doses to about 61.6 µM), usual class: inhibitors | 230,000 tested, 0.44% active; active = well fitted inhibition curve with a large enough effect, not every such curve was filed as active; inactive = no such curve, though single readings can be large or run the other way; also: nearly all actives have a fitted effect of over 30% in size
# Target sequence (P63096 whole entry, looked up): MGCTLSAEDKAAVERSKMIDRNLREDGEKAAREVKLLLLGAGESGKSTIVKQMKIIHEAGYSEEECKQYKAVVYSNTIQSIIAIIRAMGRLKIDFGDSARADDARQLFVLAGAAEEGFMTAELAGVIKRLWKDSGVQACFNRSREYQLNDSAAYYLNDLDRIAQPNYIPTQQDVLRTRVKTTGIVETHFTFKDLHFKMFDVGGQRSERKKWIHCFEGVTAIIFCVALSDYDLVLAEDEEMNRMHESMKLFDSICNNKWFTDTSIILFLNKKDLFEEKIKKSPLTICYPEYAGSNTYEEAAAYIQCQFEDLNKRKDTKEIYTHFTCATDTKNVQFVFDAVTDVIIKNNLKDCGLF
# HPGD block – blocks human HPGD enzyme activity. P15428. purified HPGD, NADH fluorescence kinetic, PGE2 substrate. Potency, µM, usual class: inhibitors. 150,000 tested, 4.3% active
# Target sequence (P15428 whole entry, looked up): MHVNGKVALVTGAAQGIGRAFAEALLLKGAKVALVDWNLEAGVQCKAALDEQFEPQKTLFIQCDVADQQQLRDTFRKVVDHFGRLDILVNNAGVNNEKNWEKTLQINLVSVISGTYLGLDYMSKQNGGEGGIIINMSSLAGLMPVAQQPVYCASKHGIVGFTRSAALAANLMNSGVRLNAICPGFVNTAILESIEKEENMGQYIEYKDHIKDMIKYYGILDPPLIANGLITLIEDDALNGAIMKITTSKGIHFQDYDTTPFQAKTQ
#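 NADH formation kinetics: reaction with 30 uM PGE2 and 1 mM NAD+ (final), 20 nM enzyme, Tris-HCl pH 8 with Tween 20, after 15 min compound preincubation at room temperature. Fluorescence change, last versus first of five reads.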
# HTT cytoprotect – cytoprotection in Huntington HTT-Q103 PC12 cell model. PC12 HTT-Q103 induced, cytoprotection, ATP luminescence, 40 h. Potency, µM (titrated, usually from 56.4 µM), actives largely listed as activators. 230,000 tested, 0.14% active; active = well fitted curve in the direction sought with a large enough effect; inconclusive = small, poorly fitted or top-dose-only effect, or another doubt; inactive = no such curve, though single readings can be large; an effect the other way counts as inactive or inconclusive; also: nearly all actives have a fitted effect of over 45% in size
#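 Quantitative HTS on tebufenozide-induced (100 nM) PC12 cells expressing HTTQ103 exon 1–GFP; compounds tested as a concentration series; survival measured via cellular ATP.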
# A number is an active result; - = inactive; ? = inconclusive; . = not tested or not shown; [ ] = remark or other dose. The list is not random: actives were taken first. Their share in the collection is about 11%. Unless noted, calls follow the shape of the dose curve; as a rule, active = well fitted inhibition curve with a large enough effect (not every such curve was filed as active); inconclusive = small, poorly fitted or top-dose-only effect, or another doubt; inactive = no such curve, though single readings can be large or run the other way.
SMILES,PNC inhibitor,ALDH1A1 block,HTT aggregate,RGS12 GoLoco inh,HPGD block,HTT cytoprotect
Cc1ccc2c(CSc3nnnn3C)cc(=O)oc2c1,.,-,-,-,.,-
COc1ccc(OCc2n[nH]c(=S)n2-c2ccc(C)cc2)cc1,.,?,-[9.22 µM],-,.,-[10 µM]
O=P(O)(O)OC1[C@H](O)[C@H](OP(=O)(O)O)C(OP(=O)(O)O)[C@H](OP(=O)(O)O)[C@H]1O (some centres undefined),.,-[2.48 µM],.,-[0.551 µM],-,-[1.9 µM]
O=C(Nc1nc2ccccc2s1)c1ccc(OCC2CCCO2)cc1 (centres undefined),-,?,32µM,.,.,-[10 µM]
COCC(=O)N1CCC2(CCCN(Cc3ccccc3)C2)CC1,.,-,.,-,-,-
Cn1c(SCC#N)nnc1-c1ccc2c(c1)OCO2,-118.8,-,-,-,-,-[1.9 µM]
O=C(COc1ccc2ccccc2c1)N1CCN(C(=O)c2ccco2)CC1,.,?,-,-,.,-
Cc1cc(C)c(NC(=O)NC2CCCCC2)c(C)c1,-113.4,-,-,-,-,.
CCN(CC)CCCCn1c(-c2ccccc2)nc2c(N(CCOC)CCOC)nc(C)nc21,.,?,.,-,?,-
CCOC(=O)Cc1csc(NC(=S)NC(=O)c2ccc(C)cc2)n1,-,40µM,-,.,.,-[10 µM]
C=CCOC(=O)C(C(C)=O)C(NC(=O)OC)c1cccc(C)c1 (centres undefined),.,-[13.5 µM],.,.,.,?
O=c1ccc(Cl)n[nH]1,.,.,-[9.22 µM],-,.,-[10 µM]
COc1ccc(-c2c(O)c3c(OC)c4c(cc3oc2=O)OC(C)(C)C=C4)cc1,.,?,.,-,-,.
N#C/C(=C/c1ccc(N2CCOCC2)o1)c1ccc(Br)cc1,-,15.8µM,?,-,?,-
CCc1ccc(C(=O)/C=C/c2ccc([N+](=O)[O-])o2)cc1,-,3.55µM,?,-,-,-[10 µM]
Cc1cc(C)c(OCC(=O)Nc2nc3ccccc3[nH]2)c(C)c1,.,-,-,-,.,-[10 µM]
O=C(COC(=O)C1(c2ccc(F)cc2)CCCC1)N1CCN(C(=O)c2ccco2)CC1,?,20µM,-,-,-,-
C[N+]1(CCCCC[N+]2(C)CCCC2)CCCC1,.,-,-,-,-,-
O=C(NC(=S)Nc1ccc(N2CCOCC2)c(Cl)c1)c1cccs1,.,-,-[9.22 µM],-,.,-[10 µM]
COCc1cc(C)nc(SCC[N+](C)(C)CC(=O)c2ccc(Br)cc2)c1C#N,.,7.94µM,-,-,.,-
COc1cccc(C2=NOC(C(=O)NCc3ccc(F)cc3)C2)c1 (centres undefined),-,-,-,-,-,-
c1ccc2sc(SCSc3nc4ccccc4s3)nc2c1,.,-[13.5 µM],-[9.22 µM],-[14.2 µM],-,-[10 µM]
CC12CC[C@@H]3c4ccc(OP(=O)(O)O)cc4CCC3C1CCC2=O (some centres undefined),.,-[13.5 µM],.,-[14.2 µM],-,-[10 µM]
C[N+]1(CCC(=O)c2ccccc2)CCCCC1,-,1.26µM,-,-,31.6µM,.
O=C(NN1C(=O)C2C3C=CC(O3)C2C1=O)c1cccc(Br)c1 (centres undefined),.,28.2µM,-,-,.,?
SMILES,PNC inhibitor,ALDH1A1 block,HTT aggregate,RGS12 GoLoco inh,HPGD block,HTT cytoprotect
S=c1[nH]cc(-c2ccccc2)n1-c1ccccc1Cl,-,0.891µM,-,-,17.8µM,.
CC(C)c1ccc(NC(=O)COc2nncc3ccccc23)cc1,-,?,-,.,.,-[10 µM]
COc1ccc(NC(=O)CCCC2CCCCC2)cc1S(=O)(=O)N1CCCCC1,?,?,-,-,-,-[10 µM]
COCCn1nnnc1C(c1ccc(OC)cc1OC)N1CCN(c2ccccc2F)CC1 (centres undefined),-,-,-,.,.,-[10 µM]
CC1(C)OC(=O)C(=NNc2ccc(Br)cc2)C(=O)O1,-,12.6µM,-,-,-,.
Cn1c(SCc2nc(-c3ccccc3)no2)nnc1-c1cccs1,-,-,-,-,-,-[10 µM]
CCOC(=O)C1CCN(C(c2cc3ccc(C)c(C)c3[nH]c2=O)c2nnnn2C2CCCCC2)CC1 (centres undefined),-,20µM,-,-,-,-[10 µM]
O=C(CNC(=O)c1ccc(F)cc1)N/N=C/c1cc(Br)ccc1OCc1ccccc1,-,-,?,-,-,.
CCn1c2ccc(C)cc2c2nnc(SCCN3CCOCC3)nc21,.,25µM,-[9.22 µM],-,.,-[10 µM]
O=C(Nc1c2c(nn1-c1ccc(F)cc1)CS(=O)(=O)C2)c1ccc(S(=O)(=O)N2CCOCC2)cc1,.,-,-,-,.,-
Nn1c(SCc2ccc(Br)cc2)nnc1-c1ccncc1,.,-,-,-,.,-
O=C(CSc1ccc(-c2ccco2)nn1)c1ccc(F)cc1,-,3.2µM,?,-,?,-[10 µM]
CCCc1noc2c1/C(=N\O)CC(CC(C)SCC)C2 (centres undefined),?,?,-,-,8.9µM,-[10 µM]
Cc1ccc(-c2n[nH]c(=S)n2/N=C/c2ccc(C)s2)cc1,-,-,-,-,4µM,-
S=C1NC=NC2N=CNC12 (centres undefined),.,2.2µM,-,-,?,-
CCOC(=O)N1CCN(C(=O)CCCCn2c(=S)[nH]c3ccsc3c2=O)CC1,.,-,-,-,.,-
O=C(CCc1nc(-c2ccccc2)no1)N1CCCC1,-,-,-,-,-,-
CN(C)C/C=C(/c1ccc(Br)cc1)c1cccnc1,.,-,-,-,?,?
CN(c1ccccc1)S(=O)(=O)c1ccc(NC(=O)c2ccccc2)cc1,-,-,?,-,-,.
O=C(CSc1nccc(=O)[nH]1)N1N=C2/C(=C/c3ccco3)CCCC2C1c1ccco1 (centres undefined),.,14.1µM,-,-,.,-
Cc1cc(C)cc(Oc2ccc(NC(=O)C3CC=CCC3C(=O)O)cc2)c1 (centres undefined),.,2.82µM,-,-,.,.
CN(C)c1ncnc2c1ncn2C1OC(CO)C(O)C1O (centres undefined),-,-,4.47µM,-,-,-
COc1ccc(CNn2c(-c3cccs3)nc3ccccc3c2=O)cc1OC,.,25µM,?,-,.,-
Cc1ccc(C(=O)N2CCN(c3ccccc3)CC2)cc1C,-107,?,-,-,-,-
O=C(NCCC1=CCCCC1)C1CCN(S(=O)(=O)c2ccccc2)CC1,.,?,-[9.22 µM],-,.,-
O=S(=O)(c1ccc(S(=O)(=O)N(Cc2cccs2)CC2CCCO2)cc1)N1CCCCC1 (centres undefined),?,7.9µM,-,-,-,-
Cc1cc(C(=O)COc2ncnc3sccc23)c(C)n1C1CC1,-,20µM,?,-,-,-[10 µM]
C[C@@H](N)/C(N)=N/O,.,-[13.5 µM],.,-[14.2 µM],-,-[10 µM]
CCNc1nc(OC)nc(Oc2ccc(=O)n(-c3ccccc3)n2)n1,-94,-,-,-,-,-[10 µM]
CC(=O)OC[C@@H]1O[C@@H](O/N=C2/C[C@@H](O)[C@@H](O)[C@@H]3[C@@H]4C(=O)N([C@@H](C)c5ccccc5)C(=O)[C@H]4CC[C@H]23)[C@H](OC(C)=O)[C@H](OC(C)=O)[C@@H]1OC(C)=O,.,-[13.5 µM],.,.,.,?
